The assay deals with AT4G31550 (Arabidopsis thaliana, UniProt Q9SV15 228-325). The assay can be described thus: DPI-ELISA; DPI-ELISA, streptavidin 384-well plate, 1-2 pmol biotinylated dsDNA per well, crude native E. coli extract, anti-His detection; buffer as in Brand et al. [46],; high values mean tight binding. Particulars: tags: C-terminal His (pET-DEST42); label: 5' biotin on forward strand; dsDNA, one strand shown. (ELISA stands for enzyme-linked immunosorbent assay.)
Chain of AT4G31550 (Q9SV15 228-325): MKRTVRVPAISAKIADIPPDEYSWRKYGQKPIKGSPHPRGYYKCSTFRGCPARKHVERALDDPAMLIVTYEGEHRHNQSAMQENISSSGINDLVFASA
As to AAAAAAATCATCCTATTGTTGCTGTCAAAA, the binding signal came out at 0.665 ± 0.12 absorbance.
As for AAAAAAGCGCGAATTCTAGAACTATAAAAA, the binding signal came to 0.57 ± 0.113 absorbance.
In the case of AAAAAACTGTGTCCCCGTCCCATCTCAAAA it was 0.525 ± 0.12 absorbance; in that of AAAAAACTGTCTGTCCTATATCACTTAAAA, 0.66 ± 0.099 absorbance; in that of AAAAAACGCAACTCCGGATGTGGGGTAAAA, 0.545 ± 0.0636 absorbance.
In the case of AAAAAAACCTCTTTATTCTCGATTGTAAAA it was 0.585 ± 0.0495 absorbance; in that of AAAAAAGCTAGTCGATTCGGCTTAGAAAAA, 0.68 ± 0.17 absorbance; in that of AAAAAAGTACGGATGCCCGCGCGTATAAAA, 0.735 ± 0.205 absorbance.
The same measure for AAAAAATATTCCGCTTTTGGCTGAATAAAA: 0.635 ± 0.0636 absorbance.
Regarding AAAAAAATGCGCCCTTTCTGACATAAAAAA, the binding signal came to 0.615 ± 0.106 absorbance.
Regarding AAAAAACACGCCATTGACACTGGTAAAAAA, the binding signal was determined as 1.67 ± 0.219 absorbance.
AAAAAAACCCGGCCGCCATGGTAGTAAAAA gave a binding signal of 0.7 ± 0.212 absorbance.
In turn, AAAAAATGTGCCCGTGTGTGCTCGCGAAAA displayed a binding signal of 0.73 ± 0.0849 absorbance.
On to AAAAAAAGTGGCCGCTAGTCAACTCAAAAA, for which the binding signal stood at 3.46 ± 0.389 absorbance.
Sequence AAAAAACGTATTGATGTCTATTTCAAAAAA displayed a binding signal of 0.575 ± 0.0919 absorbance.
On to AAAAAATACTGGCTGTCTCGTTCACAAAAA, for which the binding signal came to 0.615 ± 0.0778 absorbance.
Sequence AAAAAAGTGTGTGGCTCAGGATTCCCAAAA displayed a binding signal of 0.55 ± 0.0849 absorbance.
As to AAAAAATTGCATTCCACCCTTAGGTTAAAA, the binding signal was 0.495 ± 0.106 absorbance.
As for AAAAAACCCTACATCGCATATAAGAGAAAA, the binding signal was determined as 0.675 ± 0.0212 absorbance.
On to AAAAAATTTCTATTTCATCTTTGCCCAAAA, for which the binding signal was 0.72 ± 0.156 absorbance.
In the case of AAAAAATCAAAACAACGATGCCGTTAAAAA it was 0.73 ± 0.0849 absorbance.
Take AAAAAATCTATTCCATTTCGCCTTCTAAAA: the binding signal is 0.68 ± 0.141 absorbance.
Regarding AAAAAATCGGGCCCCGTTAGCACTCTAAAA, the binding signal came to 0.665 ± 0.12 absorbance.
Turning to AAAAAAACTTCTGTCCCTGTTCCCGTAAAA, the binding signal stood at 0.55 ± 0.127 absorbance.
AAAAAAGTGCGTTCACGCTTGTATCTAAAA showed a binding signal of 0.69 ± 0.17 absorbance.
For the sequence AAAAAAAAGGACATTTTTTCTTTTTGAAAA, the binding signal was found to be 0.515 ± 0.0636 absorbance.
AAAAAAACCGCGTCGCGGCCCGGGAAAA showed a binding signal of 0.5 ± 0.113 absorbance.
In turn, AAAAAATTTGCTCTTTTGGTTTTCACAAAA showed a binding signal of 0.64 ± 0.0707 absorbance.
AAAAAAGTCTAGTCGTAAAAA registered a binding signal of 0.595 ± 0.0778 absorbance.
For the sequence AAAAAATAAACGTGTTCATACTTAGTAAAA, the binding signal worked out at 0.61 ± 0.0707 absorbance.
On to AAAAAATAGCGACTTCGACTCTCAGTAAAA, for which the binding signal amounted to 0.76 ± 0.0707 absorbance.
The same measure for AAAAAAATCCATATTATTGCTACCCGAAAA: 0.595 ± 0.0636 absorbance.
Turning to AAAAAATTGCACCTGATACTAGGGTTAAAA, the binding signal came to 0.655 ± 0.148 absorbance.
For AAAAAACCAGTCTACACCGCTGTAGGAAAA, the binding signal came to 0.705 ± 0.0919 absorbance.
The same measure for AAAAAATTTATACTTGATCCTGGCTTAAAA: 0.575 ± 0.0636 absorbance; for AAAAAAAAGCTTCGGAGTCTTGAGAAAAAA: 0.685 ± 0.0354 absorbance.
AAAAAACCCGTTCTACCTTATTCCTGAAAA: the binding signal amounted to 0.525 ± 0.106 absorbance.
On to AAAAAAGGACGTCTTCGGTATGAGTGAAAA, for which the binding signal stood at 0.815 ± 0.163 absorbance.
